D1 antagonist: antagonists of human D1 dopamine receptor; HEK293 TREx D1 cells, calcium flux, dopamine EC80; active compounds read low; activity change, negative = inhibition, % at 10 µM; 360,000 tested, 3.2% active; in the data active = activity change below about -30%; note: % is set by controls: 0 for no effect and ±100 for the full control effect
Target sequence (P21728 whole entry, looked up): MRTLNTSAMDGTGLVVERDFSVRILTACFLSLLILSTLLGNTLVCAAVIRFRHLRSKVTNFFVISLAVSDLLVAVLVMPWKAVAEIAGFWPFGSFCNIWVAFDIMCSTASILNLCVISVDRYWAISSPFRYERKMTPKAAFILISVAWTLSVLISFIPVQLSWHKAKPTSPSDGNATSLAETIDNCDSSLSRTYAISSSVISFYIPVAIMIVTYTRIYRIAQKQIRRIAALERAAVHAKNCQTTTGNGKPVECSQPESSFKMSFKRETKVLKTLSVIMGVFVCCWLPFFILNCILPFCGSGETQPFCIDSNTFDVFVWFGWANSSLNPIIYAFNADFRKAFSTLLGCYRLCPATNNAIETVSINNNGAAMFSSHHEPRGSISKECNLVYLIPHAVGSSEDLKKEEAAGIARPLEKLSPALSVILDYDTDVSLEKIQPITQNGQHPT
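Tetracycline-induced HEK293 T-REx cells with force-coupled D1 receptor were loaded with a no-wash calcium dye. Compound was added after a 10 s baseline and read kinetically for 180 s; EC80 dopamine was then added and calcium flux followed another 180 s.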
D1 agonist: human D1 receptor agonism | 360,000 tested, 1% active | activation, % at 2 µM | HEK293 T-REx D1 cells, calcium flux, agonist mode | P21728 | AID 504660; note: 0% is about no effect
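Tetracycline-induced HEK293 TREx D1 cells, force-coupled to calcium signalling, were dye-loaded with a no-wash calcium kit. Compound was pin-added after a 10 s baseline. Fluorescence was read kinetically at 1 cycle/s for 180 s, with calcium rises flagged as agonism.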
TRHR enhancer: allosterically enhances the human TRH receptor. P34981. TRHR cells, fluo-8 calcium fluorescence, EC20 TRH enhancement. enhancement, % at 2 µM. 360,000 tested, 0.66% active; in the data active = enhancement above about 30%; note: 0% is about no effect
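Enhancer read-out: after compound pinning and an initial kinetic agonist-mode read, an EC20 of TRH (10 nM final) was injected and fluo-8 calcium signal (Ex 480/Em 530) followed at 1 s/cycle for 100 cycles in TRHR-expressing cells.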
D1 potentiator: human D1 dopamine receptor positive modulation | P21728 | HEK293 TREx D1 cells, calcium flux, dopamine EC20 potentiation | potentiation, % at 10 µM | 360,000 tested, 0.036% active; in the data active = potentiation above about 30%; note: 0% is about no effect
TRHR ag: agonists of human TRH receptor; 360,000 tested, 0.18% active; activation, % at 2 µM; P34981; TRHR cells, calcium flux fluo-8, FDSS agonist mode; note: 0% is about no effect
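Agonist-mode FDSS calcium read (Ex 480/Em 530, 1 s cycles) in 1536-well TRHR cells with fluo-8 dye, after 10-cycle baseline and 23 nL compound addition; TRH at EC20 (10 nM final) added afterwards for the enhancer phase.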
* marks the source's active call; other numbers are inactive results; . = not tested or not shown. The list is not random: actives were taken first. Their share in the collection is about 4.7%. Cut-off read from the data, not from the text of the source, unless noted: active = activation above about 30%; inactive = the rest.

SMILES | D1 antagonist | D1 agonist | TRHR enhancer | D1 potentiator | TRHR ag
O=C(OCCOc1cccc(Cl)c1)C1CCN(S(=O)(=O)c2ccccc2)CC1 | -22 | 30* | 6 | -1 | 3
Cc1oc(-c2cccc(F)c2)nc1CN1CCCN(C(=O)c2ccco2)CC1 | -1 | 2 | 8 | 4 | 0
C=CCNC(=O)c1onc(CSc2ccccc2F)c1C(=O)O | 21 | 27 | 6 | 1 | 0
COC(=O)N/N=C(\C)c1ccccc1Br | -31* | -2 | 6 | -1 | 0
O=C(C1=C[C@H](c2ccc3c(c2)OCO3)C[C@H](OCCCCO)O1)N1CCOCC1 | 34 | 6 | -2 | 5 | -1
C=CCn1c(NCc2c[nH]c3ccccc23)nc2ccccc21 | -59* | 1 | 0 | -14 | 0
CC(=O)Nc1ccc(NC2=C(Cl)C(=O)c3ccccc3C2=O)cc1 | -58* | 4 | 4 | -10 | 0
C(#CCN1CCC(Cc2ccccc2)CC1)COCCOCc1ccccc1 | -35* | 4 | -10 | -5 | 1
CSc1ccc(S(=O)(=O)NCC(=O)OCC(=O)N(C)Cc2ccccc2)cc1[N+](=O)[O-] | -23 | 14 | 0 | -6 | -1
Cc1ccc(CNC(=O)CCCN2C(=O)c3cccnc3Oc3ccc(Cl)cc32)cc1 | 0 | 1 | 6 | -1 | 0
O=c1oc2ccccc2cc1-c1nc(-c2ccccc2)no1 | 3 | 2 | -3 | -4 | 0
C=CCNC(=O)CSc1cc([N+](=O)[O-])cc(S(=O)(=O)Cc2ccccc2)c1 | 2 | 7 | -5 | 7 | -1
COc1cc(OC)c(NC(=O)C(C)n2nc(-c3ccc(C)cc3)c3c(c2=O)CCCC3)cc1Cl (stereo not given) | -4 | 2 | 2 | -2 | 1
NC(=O)c1ccc(S(=O)(=O)N2CCSCC2)cc1 | -4 | 2 | -3 | 2 | 0
O=C(N/N=C/c1ccc(Cl)cc1Cl)c1cccc(N2CCCC2=O)c1 | -6 | 4 | 30* | 1 | 0
COc1cccc(NS(=O)(=O)c2ccc(Br)s2)c1 | -35* | 19 | 4 | -4 | 0
COc1ccc2c(c1)c1c(c(=O)n(Cc3ccccc3)c(=O)n1CC(=O)Nc1c(C)cccc1C)n2C | -11 | 3 | -2 | -3 | 0
COC(=O)c1cc(S(=O)(=O)NCc2cc(OC)c(OC)c(OC)c2)cn1C | 3 | 8 | 2 | -4 | 0
O=C(O)/C(=C\c1ccc(Br)cc1)NC(=O)c1cccs1 | -2 | 8 | 4 | . | 0
Cc1c(C)n(Cc2ccccc2)c2ccc(C(=O)NCCc3ccccc3Cl)cc12 | -6 | 2 | -1 | -5 | 0
COc1ccc(C(=O)NCC(=O)OCC(=O)N2CCCc3ccccc32)cc1 | 0 | 0 | 37* | 2 | 0
c1ccc(Cc2noc(CN3CCCN(C4Cc5ccccc5C4)CC3)n2)cc1 | 0 | -1 | -6 | -3 | -1
CCOC(=O)c1ccc(NC(=O)Nc2cc3c(cc2N2CCCC2)n(C)c(=O)n3C)cc1 | -32* | 2 | 3 | -5 | 0
COc1ccc(NC(=O)CN2CCC(n3c(C)nc4cc(F)ccc43)CC2)c(OC)c1 | 14 | 2 | 10 | -5 | 2
COc1ccc(NC(=O)C(C)N(c2ccccc2)S(C)(=O)=O)cc1 (stereo not given) | -7 | -1 | 5 | -1 | -1
SMILES | D1 antagonist | D1 agonist | TRHR enhancer | D1 potentiator | TRHR ag
CCOc1ccc(/C=C2\SC(=S)NC2=O)cc1OC | -10 | 1 | -3 | 0 | 0
COc1cccc(NC(=O)c2ccc(-n3cnnn3)cc2)c1 | -2 | 2 | -7 | -2 | 0
C=CCNC(=O)CN1CCC(O)(c2ccc(F)cc2)CC1 | -2 | 3 | -4 | -2 | 0
COc1ccc(-c2noc(N(c3cccc(Cl)c3)c3nc(-c4ccc(OC)c(OC)c4)no3)n2)cc1OC | 6 | 0 | -2 | -1 | -2
Cc1ccc2c(c1)NC(c1cccnc1)=NC(c1ccc(F)cc1)=N2 | -8 | 0 | 10 | 1 | -1
Cc1ccc(C)c(CN2CCC(CNC(=O)Nc3ccc(Cl)cc3)CC2)c1 | -33* | 23 | 7 | -21 | 2
Cc1ccccc1CNC(=O)Cn1ncn2nc(-c3cccs3)cc2c1=O | -36* | 7 | -5 | 0 | -1
O=C(CCc1ccccc1)N1CCN(Cc2ccc(F)cc2Cl)CC1 | 11 | 2 | 1 | -2 | -1
CC(Oc1ccc(F)cc1)C(=O)Nc1cc(-c2ccc(F)c(F)c2)no1 (stereo not given) | -41* | 111* | 1 | -1 | -1
O=C(c1ccccc1)N1CCN(C(=O)c2ccc3c(c2)OCCO3)CC1 | -39* | 1 | 4 | -3 | 0
COc1cccc(CNC(=O)N2CCc3c(sc4c3CCCC4)C2c2ccc(F)cc2)c1 (stereo not given) | 5 | 5 | 2 | 0 | 0
COc1cc2c(=O)n(CCC(=O)NCC3CCCO3)c(=O)n(CC(=O)c3ccc(Cl)cc3)c2cc1OC (stereo not given) | -30* | 0 | 1 | -7 | 0
Cc1cccc(C(=O)OCC(=O)NC2CCCCCCC2)c1 | 1 | 0 | -15 | 3 | -1
O=C(CN(Cc1ccc(F)cc1)C(=O)CCC(=O)Nc1nccs1)NCc1ccccc1 | -91* | 2 | -2 | -7 | 0
CCCCc1ccc(NC(=O)Cn2cnc3c(oc4ccccc43)c2=O)cc1 | -18 | 4 | -6 | -3 | 0
O=C(COC(=O)C1CCN(S(=O)(=O)c2cccs2)CC1)Nc1ccc(F)c(F)c1F | -36* | 10 | -5 | -5 | 0
COc1ccc(CC(=O)Oc2ccc(C)cc2Br)cc1OC | -32* | 12 | -7 | -4 | 0
Cc1ccc(-n2ncc3c(NCCO)ncnc32)cc1Cl | -39* | 5 | -9 | -3 | 0
CCOc1ccccc1C(=O)NC1CCNCC1 | -19 | 2 | -3 | 4 | 0
CC1CCN(C(=O)Cn2cc(SCC(=O)Nc3ccccc3C(F)(F)F)c3ccccc32)CC1 | 4 | 1 | -3 | 0 | 0
Cc1ccc(C2(C)NC(=O)N(CC(=O)Nc3ccccc3N3CCCC3)C2=O)cc1 (stereo not given) | 5 | 47* | 26 | 5 | -1
O=C(Nc1cccc(F)c1)c1c(F)c(F)c(F)c(F)c1F | -36* | 18 | -6 | -5 | -3
Fc1ccc(CNC(=S)Nc2ccc(Cl)cc2Cl)cc1 | -38* | 24 | -6 | -12 | 1
CCOc1c(Br)cc(C2CC(=O)Nc3cc4c(cc32)OCO4)cc1OC (stereo not given) | 7 | -1 | 5 | 5 | -1
CC(=O)c1cc(NC(=O)c2ccc(Cl)cc2)c(=O)oc1/C=C/N(C)C | -18 | 108* | -3 | 2 | 39*
